Source: PubChem (several laboratories)
The list is not random: actives were taken first. Their share in the collection is about 1.1%.
RecA splice inh = Mtb RecA intein splicing inhibitors, primary screen, biochemical, fluorescence, HTS; cell-free RecA intein splicing; inhibition, % (concentration not given with the values); actives 0.75% (n = 290,000); AID 2221, 2009; in the data active means inhibition above about 30%;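 further: 0% = vehicle wells and 100% = reference inhibitor control wells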
Target sequence (P9WHJ3 whole entry, looked up, canonical isoform): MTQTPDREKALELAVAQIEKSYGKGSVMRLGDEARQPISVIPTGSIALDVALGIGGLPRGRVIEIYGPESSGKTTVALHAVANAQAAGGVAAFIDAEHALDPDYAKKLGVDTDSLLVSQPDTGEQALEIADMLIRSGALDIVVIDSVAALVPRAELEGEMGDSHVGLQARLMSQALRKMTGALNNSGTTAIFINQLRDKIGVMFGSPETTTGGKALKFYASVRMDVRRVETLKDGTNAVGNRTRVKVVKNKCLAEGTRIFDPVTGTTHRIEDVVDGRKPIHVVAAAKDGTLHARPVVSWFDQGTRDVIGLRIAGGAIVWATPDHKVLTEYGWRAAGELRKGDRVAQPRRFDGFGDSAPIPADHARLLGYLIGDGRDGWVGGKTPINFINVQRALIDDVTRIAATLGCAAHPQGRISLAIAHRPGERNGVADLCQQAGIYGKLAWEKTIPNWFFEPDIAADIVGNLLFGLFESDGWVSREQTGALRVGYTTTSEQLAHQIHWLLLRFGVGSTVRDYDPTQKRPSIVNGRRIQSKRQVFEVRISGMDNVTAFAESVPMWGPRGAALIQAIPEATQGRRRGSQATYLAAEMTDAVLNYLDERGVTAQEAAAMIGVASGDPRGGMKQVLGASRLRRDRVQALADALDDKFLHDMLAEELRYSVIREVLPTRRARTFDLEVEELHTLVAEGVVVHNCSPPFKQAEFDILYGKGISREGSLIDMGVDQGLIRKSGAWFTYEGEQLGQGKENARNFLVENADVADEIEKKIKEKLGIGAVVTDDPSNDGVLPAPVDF
Rv3671c protease = Rv3671c serine protease inhibitors, primary screen, biochemical, fluorescence polarization, M. tuberculosis H37Rv; P9WHR9; inhibition, % at 5.96 µM; actives 0.048% (n = 320,000); in the data active means inhibition above about 38%;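 further: extracellular domain of Rv3671c used as enzyme; 0% = enzyme with DMSO and 100% = no enzyme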
PriA SSB inh = inhibitors of Klebsiella pneumoniae PriA binding to SSB C-terminal tail, primary screen, biochemical, AlphaScreen | PriA–SSB C-terminal tail interaction (Klebsiella pneumoniae) | AlphaScreen SSBct-PriA binding, biotinylated peptide | inhibition, % at 33 µM | actives 0.6% (n = 430,000) | AID 1272365, 2023; in the data active means inhibition mostly above about 37%, no sharp cut-off; inactive means mostly below about 20%;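 further: plate controls were negative control peptide for no effect and reference peptide for full effect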
Mtb UGM inh = M. tuberculosis UGM enzyme inhibitors, primary screen, biochemical, fluorescence polarization, single point; UDP-galactopyranose mutase (Mycobacterium tuberculosis (strain ATCC 25618 / H37Rv)), …; purified UGM, fluorescence polarization probe displacement; inhibition, % at 10 µM; actives 0.06% (n = 320,000); in the data active means inhibition above about 10%, passing the limit was not always enough
Mtb betalactam = beta-lactam sensitization of Mtb H37Rv, H37Rv; M. tuberculosis H37Rv growth with meropenem, percent inhibition; inhibition, % at 25 µM; actives 0.27% (n = 330,000); AID 434955, 2010;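 further: growth measured after seven days incubation then overnight dye step; 0% = bacteria only wells and 100% = bacteria with antibiotic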
GFP chromo cs = counter-screen: blocks GFP chromophore formation, dose response, counter-screen, biochemical, fluorescence, homogeneous; cell-free GFP chromophore formation; shares compounds with RecA splice inh; actives 83% (n = 2,100); EC50, µM
Starred values were filed as active, the others as inactive; ? = inconclusive; / = not tested or not shown. Unless noted, how the calls were made is not given here.

SMILES | RecA splice inh | Rv3671c protease | PriA SSB inh | Mtb UGM inh | Mtb betalactam | GFP chromo cs
COC(=O)CCS(=O)(=O)c1nc(-c2ccccc2)cc(C(F)(F)F)n1 | 67.3* | 0.0 | -6.0 | -1.9 | 99.1 | 10.8*
COc1ccc(C2C(C#N)=C(N)Oc3cc(C)n(CCN4CCOCC4)c(=O)c32)cc1OC (stereo unspecified) | -1.5 | -6.0 | -3.5 | -0.6 | -11.3 | /
CC(=NNC(N)=O)c1c(O)n(C)c(=O)n(C)c1=O | / | / | -22.5 | / | / | /
CCC(=O)N/N=C(\C)CC(=O)Nc1cccc([N+](=O)[O-])c1 | 76.0* | 3.3 | / | 1.8 | 1.5 | 28.7*
COc1ccc(CN(CCC(c2ccccc2)c2ccc(OC(C)C)cc2)C(=O)CCl)cc1OC (stereo unspecified) | 82.9* | -1.3 | 1.0 | 2.2 | 99.1 | 0.399*
Cn1cccc1C(CNC(=O)C(=O)Nc1ccc2c(c1)OCO2)N1CCc2ccccc2C1 (stereo unspecified) | / | / | -19.0 | / | / | /
Cc1[nH]nc2c1C(c1ccco1)C(C#N)=C(N)O2 (stereo unspecified) | 57.8* | 5.9 | 10.4 | 0.0 | 0.3 | 26.4*
O=C(CCC(=O)Nc1ccccc1)NN=Cc1cccnc1 | / | / | -23.0 | / | / | /
CCSc1ccccc1C(=O)Nc1nc(-c2nc3ccccc3s2)cs1 | / | / | 19.0 | / | / | /
CN(c1ncnc2nc[nH]c12)C1CCCCC1 | / | / | 7.0 | / | / | /
Cc1cc(C(=O)NCCn2ccnc2-c2ncccn2)no1 | / | / | -7.0 | / | / | /
CCOc1ccc(C2C(C#N)=C(N)Oc3cc(O)ccc32)cc1OCC (stereo unspecified) | -8.4 | 1.0 | -9.2 | 0.4 | 1.2 | /
COc1ccc(C2NC(=O)NC3=C2CCc2ccccc23)cc1 (stereo unspecified) | 46.6* | 1.5 | 2.3 | 1.8 | 23.4 | 32.7*
CN(C)c1ccc(N=Nc2ccccc2C(=O)OCC(=O)N2CCCC2)cc1 | -3.4 | 8.3 | 52.9* | -0.4 | 97.0 | /
Nc1n[nH]c(-c2ccccn2)n1 | / | / | 49.0 | / | / | /
O=S(=O)(Cc1ccccc1)NCC1CCN(Cc2ccccc2)CC1 | / | / | -4.0 | / | / | /
CC(C)(C)C(=O)Cn1ncc(Cl)c(Cl)c1=O | 6.0 | / | -7.7 | / | / | /
COCC(C)NC(=O)CCS(=O)(=O)c1nc(-c2ccc(OC)cc2)cc(C(F)(F)F)n1 (stereo unspecified) | 32.8* | -3.8 | -1.9 | -1.8 | 20.5 | 34.9*
Cc1[nH]nc2c1C(CCc1ccccc1)C(C#N)=C(N)O2 (stereo unspecified) | 70.2* | -4.0 | 1.4 | 0.2 | ? | 29.3*
O=[N+]([O-])c1ccc(O)c2ncccc12 | 43.3* | -2.5 | 133.0* | -0.9 | 81.8 | 25*
Oc1cccc(C=NNP(=S)(c2ccccc2)c2ccccc2)c1 | / | / | 12.7 | / | / | /
CC1=NNC(=O)C1Cc1ccccc1C (stereo unspecified) | 95.3* | -1.9 | 5.2 | 1.4 | -2.9 | 0.737*
Cc1cc(=O)n(-c2ccc(C(=O)O)cc2)[nH]1 | 93.9* | -138.5 | 0.2 | 0.7 | -4.6 | 2.83*
CCOc1cc(Cl)c(S(=O)(=O)Nc2ccc3cn[nH]c3c2)cc1Cl | / | / | 5.0 | / | / | /
COc1ccc(Br)c(C(=O)NCc2cncc(-c3cccs3)c2)c1 | / | / | -4.0 | / | / | /
SMILES | RecA splice inh | Rv3671c protease | PriA SSB inh | Mtb UGM inh | Mtb betalactam | GFP chromo cs
COc1ccc(S(=O)(=O)Nc2c(O)ccc3ccccc23)cc1OC | 95.6* | -13.5 | 4.5 | 0.5 | -5.6 | 4.62*
O=C(OCn1ncc(Cl)c(Cl)c1=O)c1ccccc1Cl | 89.1* | -3.5 | 1.2 | -4.8 | 100.2 | 5.23*
Cn1c(SCC(=O)NCc2ccc(F)cc2)nc2ccccc21 | 31.0* | -5.2 | -8.4 | 2.6 | -1.6 | >38
O=C(c1cccs1)N1N=C(c2ccccc2)C[C@H]1c1ccc2nccnc2c1 | / | / | -1.0 | / | / | /
O=C(Cn1cccc1)Nc1cc(N2CCOCC2)ncn1 | / | / | 4.0 | / | / | /
CCCCCCn1c(N2CCC(C(N)=O)CC2)nc2c1c(=O)n(C)c(=O)n2C | 47.0* | -6.4 | -5.7 | 0.6 | 8.4 | >38
COC(=O)CSc1nc2sc3c(c2c(=O)n1C1CCCCC1)CCN(C)C3 | 39.1* | -11.1 | / | -1.7 | 31.5 | >38
O=C(CCl)Nc1ccc(N=Nc2ccccc2)cc1 | 78.8* | / | 18.3 | / | / | 30.3*
CCN1C(=O)c2cccc3c(Cl)ccc(c23)C1=O | 1.3 | 4.9 | -6.5 | 1.6 | -6.0 | /
CS(=O)(=O)c1ccc2nc(N(Cc3cccnc3)C(=O)c3ccc(F)cc3)sc2c1 | / | / | -10.0 | / | / | /
Cc1ccc(-n2nnc3c(SCC(=O)NC[C@H]4CCCO4)ncnc32)cc1 | / | / | -9.0 | / | / | /
Cc1cc(=O)n(-c2ccc(O)cc2)[nH]1 | 97.1* | -178.6 | -8.0 | -0.5 | 28.6 | 2.21*
COc1ccc(NC(=S)N/N=C2\CC(C)(C)Oc3ccc(OC)cc32)cc1 | -3.0 | -1.2 | / | -0.2 | -8.2 | /
CC(C)Cn1c(C(C)C)nc([N+](=O)[O-])c1S(=O)(=O)c1ccc(F)cc1 | 51.0* | -2.5 | -6.8 | -1.6 | -9.4 | >38
CCOC(=O)CS(=O)(=O)c1nc(-c2ccccc2)cc(C(F)(F)F)n1 | 71.6* | -8.1 | -18.9 | -1.4 | 92.7 | 5.95*
C/C(CC(=O)Nc1cc(C)ccn1)=N\NC(=O)c1ccncc1 | 75.0* | -19.3 | / | 0.6 | 98.6 | 17*
O=C(NC(Cc1c[nH]c2ccccc12)C(=O)O)c1ccc2c(c1)OCO2 (stereo unspecified) | -2.8 | 6.0 | -0.7 | 2.0 | 8.0 | /
COc1cc(OC)c(NC(=O)[C@H]2CCCN(c3cnc4ccccc4n3)C2)cc1Cl | / | / | -7.0 | / | / | /
CC(CC(=O)Nc1cc(C)ccn1)=NNC(=O)C(=O)Nc1cccc(C)c1 | / | / | -6.9 | / | / | /
Cc1ccc(-n2nnc3c(SCC(=O)NCC4CCCO4)ncnc32)cc1 (stereo unspecified) | 39.6* | 8.7 | -9.4 | -1.2 | 72.2 | >38
Cc1nn(-c2ccccc2)c(N)c1N=Nc1ccccc1 | 11.1 | -7.9 | 58.3 | 0.3 | 21.0 | /
O=C(N/C(=C\c1ccc([N+](=O)[O-])cc1)C(=O)N1CCCCC1)c1ccccc1 | 2.0 | 2.3 | -4.9 | 4.7 | -6.1 | /
CC(C)(C)c1cnnn1-c1ccc(C(=O)CCl)cc1 | 74.7* | 0.6 | -10.5 | -2.4 | 0.7 | 5.87*
COc1ccccc1CC(N)=NOC(=O)COc1cc(C)cc(C)c1C | / | / | -23.3 | / | / | /
Cc1ccc(N2C[C@@H](C(=O)NCCn3nc(-c4cccnc4)n(C4CC4)c3=O)CC2=O)cc1 | / | / | -10.0 | / | / | /
CCN(CC)C(=O)c1ccc2c(c1[N+](=O)[O-])C(=O)c1ccccc1C2=O | 41.8* | 11.3 | / | 1.1 | -8.1 | >38
O=C(Nc1nc2ccccc2[nH]1)C1CCCN1/C=C/C(=O)C(F)(F)F (stereo unspecified) | / | / | -23.0 | / | / | /
